# Assay results as given in PubChem BioAssay AID588397 (National Center for Advancing Translational Sciences (NCATS), 2011).
# About 1,000 (77%) of roughly 1,300 compounds were called active. Not shown: some 7% with an inconclusive outcome. The set was probably picked from earlier hits. The list shows a part of the results. Values without a mark were called inactive. Calls follow the shape of the dose curve; as a rule, active = well fitted inhibition curve with a large enough effect; inconclusive = small, poorly fitted or top-dose-only effect; inactive = no such curve, though single readings can be large or run the other way.
# Assay: qHTS of small molecules that selectively kill Giardia lamblia: Hit Validation.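 Also: viability measured as ATP content by luminescence so killing lowers signal; trophozoites exposed to compounds for 48 h anaerobically at 37 °C; nearly all actives have a fitted effect of over 65% in size.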
# Conditions: Giardia lamblia trophozoite viability, dose-response; series mostly up to 38.3 µM; activity change, negative = killing: at the top concentration
# In short: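 Killing of trophozoites was scored by loss of ATP luminescence after a 48 hrs anaerobic exposure to compounds at 37 deg C, using 100 cells per well.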
# % is scaled to controls: 0 for no effect and ±100 for the full control effect; potency is read from the fitted curve at half-maximal effect.
SMILES,"activity change, negative = killing [%]",Potency
COc1cc(/C=C(\NC(=O)c2ccccc2)C(=O)NCCO)c([N+](=O)[O-])cc1OC,18.6,
COc1cc(/C=C2\SC(=O)N(Cc3ccc(Cl)cc3)C2=O)cc([N+](=O)[O-])c1O,,1.63 µM (active)
O=[N+]([O-])c1cn(-c2nc(-c3ccco3)cc(C(F)(F)F)n2)cn1,,2.59 µM (active)
Cc1ccc2nsnc2c1NC(=O)c1ccc([N+](=O)[O-])o1,,3.26 µM (active)
Cc1c(Cl)cccc1NC(=O)CCCn1cnc([N+](=O)[O-])n1,,4.1 µM (active)
CC(=O)O[C@]1(C(C)=O)CCC2C3CCC4=C/C(=N/OCC(=O)O)CC[C@]4(C)C3CC[C@@]21C (stereo partly drawn),-25.6,
O=C(NN1C(=O)c2ccccc2NC1c1ccc([N+](=O)[O-])o1)c1ccc([N+](=O)[O-])cc1 (stereo not drawn),,2.05 µM (active)
CCN(Cc1ccncc1)C(=O)CC1C(=O)NCCN1Cc1ccc(F)c(F)c1 (stereo not drawn),2.79,
COc1cc2nc(CN(C)Cc3ccc(C(C)(C)C)cc3)[nH]c(=O)c2cc1OC,,5.16 µM (active)
O=C(Nc1cccnc1)c1ccc([N+](=O)[O-])o1,,1.3 µM (active)
O=[N+]([O-])c1ccc(/C=[N+](\[O-])CCO)o1,,1.16 µM (active)
COc1cc(C2CC(=O)Oc3cc(C)c(Cl)c(C)c32)cc(OC)c1OC (stereo not drawn),-5.49,
CC(NC(=O)c1ccc(N(C)C)c([N+](=O)[O-])c1)c1ccc(-n2ccnc2)cc1 (stereo not drawn),,4.6 µM (active)
Cc1ncc([N+](=O)[O-])n1CCOC(=O)NC(Nc1ccc(F)cc1)C(Cl)(Cl)Cl (stereo not drawn),,0.46 µM (active)
Cc1cccc(N2CCN(Cc3ccc([N+](=O)[O-])o3)CC2)c1C,,0.729 µM (active)
O=C(Cc1ccc([N+](=O)[O-])cc1)N/N=C/c1ccc([N+](=O)[O-])o1,,1.16 µM (active)
Cc1ccc(S(=O)(=O)N2[C@@H](c3ccccc3)C(C(=O)O)=CC[C@H]2c2cccc(Cl)c2)cc1,,0.103 µM (active)
Brc1ccc(CNc2nc3ccccc3n2CCN2CCCCC2)cc1,,0.516 µM (active)
Cc1ccc(-c2cc(C(=O)N/N=C/c3ccc([N+](=O)[O-])o3)c3ccccc3n2)o1,,1.03 µM (active)
O=[N+]([O-])c1cccc(S(=O)(=O)c2ccc(NCCOCCO)c([N+](=O)[O-])c2)c1,,1.63 µM (active)
Cc1c(N=Nc2ccc(N(C)C)cc2)c(=O)n(-c2ccccc2)n1C,,0.65 µM (active)
COc1ccc(-c2cn3cc([N+](=O)[O-])ccc3n2)cc1OC,,1.83 µM (active)
O=C1C[C@@H](c2ccc(O[C@@H]3O[C@H](CO)[C@@H](O)[C@H](O)[C@H]3O)cc2)Oc2cc(O)ccc21,-10.6,
O=C1CC(c2ccc(F)cc2)CC2=C1C(c1ccc([N+](=O)[O-])o1)Nc1ccccc1N2 (stereo not drawn),,0.163 µM (active)

SMILES,"activity change, negative = killing [%]",Potency
CC(=O)c1ccc(NC(=O)COC(=O)c2ccccc2N=Nc2ccc(N(C)C)cc2)cc1,,3.26 µM (active)
CC(C)C[C@H](NC(=O)c1[nH]cnc1C(=O)N[C@H](C)c1ccccc1)C(=O)OCc1ccccc1,-11.2,
COc1ccc(/C=C/c2ccc3ccccc3n2)c(OC)c1,,2.31 µM (active)
NC(=O)c1ccsc1NC(=O)c1ccc([N+](=O)[O-])o1,,1.3 µM (active)
O=[N+]([O-])c1ccc(/C=C/C2=NN(c3ccccc3)C(c3ccco3)C2)o1 (stereo not drawn),,0.115 µM (active)
Cc1[nH]n(C2=NCCS2)c(=O)c1N=Nc1cccc(C(F)(F)F)c1,,6.5 µM (active)
O=C1CC(SC(=Nc2ccccc2)Nc2ccccc2)C(=O)N1c1cccc2ccccc12 (stereo not drawn),8.54,
CC(=O)c1c(C)[nH]c(C(=O)OCC(=O)Nc2cc(Cl)ccc2[N+](=O)[O-])c1C,,2.31 µM (active)
Cc1cnc([N+](=O)[O-])n1CCOC(=O)c1cccc(F)c1,,1.16 µM (active)
N=NC(=O)c1ccccc1Nc1c(O)[nH]c2ccccc12,,1.03 µM (active)
C=CCn1c(C)cc(C(=O)COC(=O)c2n[nH]c(=O)c3ccccc23)c1C,,4.6 µM (active)
c1cc(-c2cc3cc(N4CCOCC4)ccc3o2)cs1,,2.05 µM (active)
CCN1C(=O)[C@H]2[C@H]3CN=C(SCc4ccccc4)N3[C@@](Cc3ccccc3)(C(=O)OC)[C@H]2C1=O,13.6,
CCOC(=O)C1=C(C)NC2=C(C(=O)c3ccccc32)C1c1ccc([N+](=O)[O-])o1 (stereo not drawn),,0.729 µM (active)
NCCCn1c(C(=O)c2cc(Cl)c(N)c(Cl)c2)c2ccc([N+](=O)[O-])cc2[n+]1[O-],,1.63 µM (active)
CN(C(=O)c1ccc(N2CCCCC2)c([N+](=O)[O-])c1)C1CCS(=O)(=O)C1 (stereo not drawn),,4.1 µM (active)
COc1ccc(NS(=O)(=O)c2ccc(S(=O)(=O)N(C)C)cc2)cc1S(N)(=O)=O,2.7,
O=C1NC(=O)/C(=C\c2ccc(Oc3ccc([N+](=O)[O-])cn3)cc2)S1,,9.18 µM (active)
O=C(Nc1ccc(S(=O)(=O)N2CCOCC2)cc1)c1ccc([N+](=O)[O-])o1,,1.45 µM (active)
COc1cccc(-c2cc3nc4c(c(NCC(C)(C)CN(C)C)n3n2)CCCC4)c1,,0.579 µM (active)
O=[N+]([O-])c1ccc(/C=N/Nc2nc(-c3ccccc3)c3cc(Br)ccc3n2)o1,,0.918 µM (active)
O=C(N/N=C/c1ccc([N+](=O)[O-])o1)c1sc2ccccc2c1Cl,,1.3 µM (active)
NC(=O)c1c(NC(=O)CCCn2cnc([N+](=O)[O-])n2)sc2c1CCCC2,,7.29 µM (active)
CCc1ccc(-c2nc3c(=O)n(C)c(=O)nc-3n(CC)n2)cc1,,0.183 µM (active)

SMILES,"activity change, negative = killing [%]",Potency
Cc1cc(N)ccc1N=Nc1c(C)n(C)n(-c2ccccc2)c1=O,,0.729 µM (active)
COc1ccc(-c2cn3ccsc3n2)cc1,,9.18 µM (active)
O=C(Nc1cccnc1)c1ccc([N+](=O)[O-])s1,,2.05 µM (active)
CCOn1c(=O)c(-c2cccc([N+](=O)[O-])c2)[n+]([O-])c2ccccc21,,1.03 µM (active)
O=C(O)c1cc2ccccc2c(N=Nc2cccnc2)c1O,,2.05 µM (active)
O=C1/C(=C/c2ccncc2)CCC/C1=C\c1ccncc1,,18.3 µM (active)
O=[N+]([O-])c1ccccc1S(=O)(=O)Oc1ccc(/C=N/n2cnnc2)cc1,,0.516 µM (active)
COC(=O)[C@@]12CCCCN1[C@H](c1ccc(-c3ccc(C(C)=O)cc3)cc1)[C@@H]1C(=O)N(C)C(=O)[C@@H]12,-23.9,
CN(C)CCCN=c1cc(-c2ccccc2)oc2ccc(Cl)cc12,,0.579 µM (active)
COc1ccc(C(=O)c2c3ccc([N+](=O)[O-])cc3[n+]([O-])n2CCCN)cc1,,7.29 µM (active)
O=[N+]([O-])c1cc(S(=O)(=O)Nc2cccc(Cl)c2)ccc1N/N=C/c1ccc(N2CCOCC2)cc1,,6.5 µM (active)
CCOC(=O)N/N=C\c1ccc([N+](=O)[O-])s1,,4.1 µM (active)
O=C(CCCn1cnc([N+](=O)[O-])n1)Nc1cccc(Cl)c1Cl,,3.65 µM (active)
COc1ccc(OCc2cc(C(=O)N(C)Cc3cc(C4CC4)n[nH]3)no2)c(Cl)c1,-16.1,
CC1(C)CC(N=c2cc(-c3ccccc3)oc3ccc(Cl)cc23)CC(C)(C)N1,,0.65 µM (active)
O=C(NCc1ccccc1CN1CCCC1)c1cccc(S(=O)(=O)N2CCCC2)c1,-31,
O=C(CSc1nnc(NC(=O)c2c(F)cccc2F)s1)Nc1ccc(F)cc1,-33.4,
COc1ccc(-c2nc(CSCC(=O)NC3CCCC3)c(C)o2)cc1OC,-30.1,
COC(=O)c1c(NC(=O)c2ccc([N+](=O)[O-])o2)sc2c1CCN(C(C)C)C2,,0.818 µM (active)
O=C(Nc1ccc(N2CCCCC2)cc1)c1ccc([N+](=O)[O-])o1,,3.26 µM (active)
Cc1ccccc1NC(=O)c1ccc([N+](=O)[O-])o1,,1.83 µM (active)
C[C@H](CO)N1C[C@H](C)[C@H](CN(C)C(=O)Nc2ccc(C(F)(F)F)cc2)Oc2c(NC(=O)c3ccncc3)cccc2C1=O,14.8,
O=C(N/N=C/c1ccc([N+](=O)[O-])s1)c1cccnc1,,2.31 µM (active)
O=C1NC(=S)S/C1=C\C=C\c1ccc([N+](=O)[O-])o1,,0.326 µM (active)

SMILES,"activity change, negative = killing [%]",Potency
Cc1ncc([N+](=O)[O-])n1CCOC(=O)C12CC3CC(CC(C3)C1)C2,,1.3 µM (active)
Cc1cccc(-n2nc([N+](=O)[O-])c(=NC3CCN(Cc4ccccc4)CC3)n2O)c1,,0.729 µM (active)
C=CCOC(=O)C1=C(C)NC(=O)NC1c1ccc(O)cc1 (stereo not drawn),-3.51,
Cc1cc(C)cc(N=c2c([N+](=O)[O-])nn(-c3ccc(Cl)cc3)n2O)c1,,1.3 µM (active)
O=C(NN1C(=O)c2ccccc2NC1c1ccc([N+](=O)[O-])o1)c1ccccc1 (stereo not drawn),,1.03 µM (active)
O=C(COc1cccnc1[N+](=O)[O-])Nc1cc(S(=O)(=O)N2CCCCC2)ccc1Cl,,1.45 µM (active)
Cc1cc(C(=O)COc2cccnc2[N+](=O)[O-])c(C)n1-c1ccccc1F,,1.16 µM (active)
COc1cc(/C=C/c2onc(C)c2[N+](=O)[O-])cc(OC)c1OC,,2.05 µM (active)
CC(NCCN(C)C)C1CCC2C3CCc4cc(O)ccc4C3CCC12C (stereo not drawn),,1.16 µM (active)
CN1C(=O)/C(=C/c2ccc(O)c([N+](=O)[O-])c2)N(C)C1=S,,3.26 µM (active)
CN(C(=O)CSc1nc2ccccc2c(=O)n1-c1ccc(F)cc1)C1CCS(=O)(=O)C1 (stereo not drawn),-14.3,
COc1ccc2c(c1)[n+](=O)c(C(C)=O)c(C)n2[O-],,4.1 µM (active)
CCN1/C(=C\c2ccc3ccccc3[n+]2CC)Sc2cc(C)ccc21,-1.8,
CCCc1ccc(-c2cc(C(=O)N/N=C/c3ccc([N+](=O)[O-])o3)c3ccccc3n2)cc1,,1.63 µM (active)
Cc1ccc(-c2csc(NC(=O)c3ccc([N+](=O)[O-])o3)n2)cc1,,1.63 µM (active)
CCOC(=O)N1C(C)CN(/[N+]([O-])=N/Oc2ccc([N+](=O)[O-])cc2[N+](=O)[O-])CC1C (stereo not drawn),,5.79 µM (active)
Cc1ccc(C(=O)N/N=C/c2ccc([N+](=O)[O-])s2)cc1,,1.03 µM (active)
O=C(CSc1ccsc1[N+](=O)[O-])NCCc1ccc(Cl)cc1,,1.3 µM (active)
CC(=O)NC(Cc1cccc(F)c1)C(=O)NC1CCN(c2ncccc2[N+](=O)[O-])CC1 (stereo not drawn),,2.31 µM (active)
O=c1[nH][nH]c(-c2ccccc2)c1C=Nc1ccc(OC(F)(F)F)cc1,-6.83,
Cn1c(CNC(=O)c2ccccc2F)cc2ccccc21,11,
